According to PubChem BioAssay AID588456 (National Center for Advancing Translational Sciences (NCATS), 2011):
About 55 (0.01%) of roughly 390,000 compounds were called active. A selection follows. A number with no mark means an inactive call. Calls come from the whole dose curve; as a rule, active = well fitted inhibition curve with a large enough effect; inconclusive = small, poorly fitted or top-dose-only effect; inactive = no such curve, though single readings can be large or run the other way.

Each molecule was assayed against Thioredoxin reductase 1, cytoplasmic (Rattus norvegicus) (UniProt O89049) (assay: qHTS Assay for Substrates of Mammalian Selenoprotein Thioredoxin Reductase 1 (TrxR1): qHTS). Conditions: purified TrxR1 substrate turnover, NADPH consumption readout; series mostly up to 114 µM; activity change, negative = substrate turnover: at the top concentration.
Chain of Thioredoxin reductase 1, cytoplasmic (Rattus norvegicus) (O89049 whole entry, looked up): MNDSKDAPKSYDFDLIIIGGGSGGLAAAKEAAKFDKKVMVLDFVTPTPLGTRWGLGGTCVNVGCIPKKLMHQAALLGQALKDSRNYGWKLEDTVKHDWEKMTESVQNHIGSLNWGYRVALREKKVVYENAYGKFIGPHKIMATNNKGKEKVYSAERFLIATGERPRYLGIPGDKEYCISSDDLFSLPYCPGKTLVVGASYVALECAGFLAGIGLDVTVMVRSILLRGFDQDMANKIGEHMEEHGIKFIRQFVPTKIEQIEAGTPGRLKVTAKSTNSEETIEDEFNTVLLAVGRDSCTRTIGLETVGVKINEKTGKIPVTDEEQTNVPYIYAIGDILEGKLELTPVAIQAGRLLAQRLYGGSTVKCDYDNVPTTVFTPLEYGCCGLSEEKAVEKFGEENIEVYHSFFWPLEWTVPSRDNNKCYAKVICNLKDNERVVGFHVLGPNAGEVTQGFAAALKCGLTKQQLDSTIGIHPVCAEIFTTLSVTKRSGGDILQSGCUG
From the text: The selenoprotein thioredoxin reductase (TrxR; EC 1.8.1.9) is a FAD containing homodimeric pyridine nucleotide-disulfide oxidoreductase with many cellular roles. Together with NADPH and its prime substrate thioredoxin (Trx), the enzyme forms the core of the Trx system. The mammalian Trx system exerts a wide spectrum of functions including redox regulation, antioxidant defense, regulation of transcription factors as well as support of cell growth and replication. Many of these functions involve the reduction of Trx, which may subsequently reduce a number of different substrates including ribonucleotide reductase, peroxiredoxins or NFkB. Mammalian TrxR itself also has a broad substrate specificity, reducing both protein and non-protein substrates, including low molecular weight compounds such as dehydroascorbate, lipoic acid, ubiquinone, and juglone. In addition, several drugs in clinical use for anticancer treatment are indeed known to target TrxR1.
This BioAssay is a validation of an NADPH fluorescence-based, dual-purpose qHTS rTrxR1 assay designed to find potential inhibitors and substrates of rTrxR1. For this particular BioAssay, actives are potential substrate. See related BioAssay for inhibition data deposition.
NIH Molecular Libraries Probe Production Network [MLPCN]
NIH Chemical Genomics Center [NCGC]
Assay Provider: Elias Arner, Karolinska Institute
Assay protocol: 2 uL of reagents (buffer in column 4 as negative control and 90 nM rTrxR1 in columns 1-3 and 5-48) were dispensed into Greiner black solid-bottom 1,536-well assay plates, followed by 1 uL of NADPH (400 uM final concentration) to each well. The plates were centrifuged at 1000 rpm for 15 seconds and subsequently incubated for 5 min at room temperature (~22 deg C) to allow for rTrxR1 reduction. Compounds (23 nL) were then transferred via Kalypsys pin tool equipped with 1536-pin array (10 nL slotted pins, V&P Scientific, San Diego, CA). In addition, a duplicate 2-fold serial dilution of the control compounds auranofin, a known gold-based TrxR1 inhibitor, and juglone (5-hydroxy-1,4-naphthoquinone), a natural TrxR1 substrate, were pin-transferred to columns 2 and 3, respectively. After incubation for 15 min at room temperature (~22 deg C), 1 uL of selenite (400 uM final concentration) were dispensed to each well. The plate was immediately transferred to a ViewLux high-throughput CCD imager (PerkinElmer), wherein kinetic measurements of NADPH fluorescence (Ex 340 nm, Em 450 nm) were acquired (8 minute kinetic read, see Table 1). Read 1 was utilized to assess the capacity of a compound to serve as an rTrxR1 substrate, i.e. a decrease in NADPH fluorescence compared to the no-compound background is an indication of a substrate behavior for that particular compound. For inhibitory activity of a compound, delta values, computed as the difference in fluorescence intensity between the first and last reads of an 8-minute time kinetic window, were used. All reagents were diluted in an assay buffer consisting of 50 mM Tris-HCl, pH 7.5, 2 mM EDTA, and 0.01% Tween-20.
Throughout the screen, reagent bottle and all liquid lines were made light-tight to minimize reagent degradation. All screening operations were performed on a fully integrated robotic system (Kalypsys, San Diego, CA) containing one RX-130 and two RX-90 anthropomorphic robotic arms (Staubli, Duncan, SC). Library plates were screened starting from the lowest and proceeding to the highest concentration, and a 'double-pinning' step of the highest concentration was required to access higher concentrations of compounds. Vehicle-only plates, with DMSO being pin-transferred to the columns 5-48, were inserted uniformly at the beginning and the end of each library in order to monitor and record any shifts in the background, which can be affected by reagent dispensers or loss in enzyme activity over time. […]
% is set by controls: 0 for no effect and ±100 for the full control effect.
Note: nearly all actives have a fitted effect of over 50% in size.

Row | Compound | activity change, negative = substrate turnover
1 | Cc1ccc(Cl)cc1NC(=O)NC1COc2ccccc2C1 (stereo not drawn) | -4.68% [at 57.1 µM]
2 | O=C(NCc1ccccc1)c1cccc(NC(=O)N2CCSc3ncccc32)c1 | 14.6%
3 | CC1(C)CC(=O)c2cc(C(=O)NCc3ccccc3)c(=O)[nH]c2C1 | -6.92%
4 | CCCCCCCNc1ccc(/C=C/c2ccnc3ccccc23)cc1 | -6.31%
5 | O=C(CC1Oc2ccc(Cl)cc2NC1=O)NCc1ccccc1 (stereo not drawn) | 10.4%
6 | CSc1cccc(NC(=O)CN2C(=O)CCc3cc(S(=O)(=O)N4CCCCC4)ccc32)c1 | 5.52% [at 57.1 µM]
7 | Cc1ccc(NC2=C(c3ccc(C(F)(F)F)cc3)C(=O)c3ccccc32)cc1F | -10.1%
8 | CNC(=O)c1ccc(-c2nc(CN3CCc4ccccc43)c(C)o2)cc1 | 5.73% [at 57.1 µM]
9 | O=C(c1ccco1)N(Cc1cccs1)c1ccc(O)cc1 | -12.1%
10 | S=c1[nH]c(=S)c2n[nH]nc2[nH]1 | -1.94% [at 0.0914 µM]
11 | CC(C)(C)c1ccc(C(=O)C[N+]2(C)CCCc3ccccc32)cc1 (stereo not drawn) | 0.15%
12 | O=C(O)C1=C/C(=C/C=[N+]2c3cc(O)c(O[C@H]4OC(CO)[C@@H](O)[C@@H](O)[C@@H]4O)cc3C[C@@H]2C(=O)[O-])C[C@H](C(=O)O)N1 (stereo partly drawn) | -2.67%
13 | CC1CC(C)CN(c2oc(-c3ccc(OCc4ccc(Cl)cc4)cc3)nc2C#N)C1 (stereo not drawn) | 6.36% [at 0.0914 µM]
14 | c1ccc(Cn2nnc3c(N4CCCCC4)ncnc32)cc1 | -2.36%
15 | CCC(=O)N1CCc2cc(S(=O)(=O)NC(C(=O)NCCc3ccc(C)cc3)C(C)C)ccc21 (stereo not drawn) | 5.25%
16 | OCCNc1ncnc2oc(-c3ccco3)c(-c3ccco3)c12 | 51.2%
17 | O=[N+]([O-])c1ccc(/C=C/c2ccc3cccnc3c2)cc1 | -4.78%

Row | Compound | activity change, negative = substrate turnover
18 | Cc1ccc(-c2nc3ccccn3c2Nc2ccc(F)cc2)o1 | 207%
19 | O=C(Nc1ccc(O)c(-c2nc3ccccc3o2)c1)c1ccc(-c2cccc(Cl)c2)o1 | -3.24%
20 | CCc1cccc(NC(=O)CN(C)S(=O)(=O)c2ccc3[nH]c4c(c3c2)CCCC4)c1 | -8.34%
21 | COc1cc2nc(C#Cc3nc4cc(OC)c(OC)cc4[nH]3)[nH]c2cc1OC | 896%
22 | NC(=O)Nc1ccc(/C=C/c2ccnc3ccccc23)cc1 | 8.44%
23 | CCOC(=O)C1CCCN(C(=O)Cn2ncc3c(C)n(Cc4ccc(F)cc4)c(C)c3c2=O)C1 (stereo not drawn) | -4.95%
24 | COc1ccc(/C=C/c2ccnc3ccccc23)cc1OC | -3.3%
25 | O=C(Nc1ccc([N+](=O)[O-])cc1)c1cnn2c1NC(=C1CC1)C=C2C(F)F | 3.87%
26 | COc1ccc(-c2nc(CN3CCC(C(=O)NCc4ccccc4)CC3)c(C)o2)cc1OC | 11%
27 | Cc1c(CCO)sc[n+]1CC(=O)c1ccc2ccccc2c1 | 83.8%
28 | CN(C)c1cccc2ccccc12 | -13.4%
29 | O=C(Nc1ccc(Cl)cc1)c1cnn2c1NC(=C1CC1)C=C2C(F)F | 8.83%
30 | O=C(Cn1cc(SCc2ccccc2)c2ccccc21)N1CCCCC1 | -7.71%
31 | Cc1ccc(C(=O)Nc2ccc(OCc3cc(=O)n4c5c(sc4n3)CCCC5)cc2)cc1 | 1.97%
32 | N#Cc1ccc[n+](CC(=O)c2ccc(O)c(O)c2)c1 | -13.3%
33 | Cc1ccc(Nc2c(-c3ccc(C)s3)nc3ccccn23)cc1 | inactive
